Screens deposited in PubChem BioAssay by National Center for Advancing Translational Sciences (NCATS).
The entries come from a sample that favours hits as a whole.
Pf Dd2 inh: blocks in vitro growth of P. falciparum Dd2; Potency, µM (titrated, usually from 28.9 µM), actives largely listed as inhibitors; 120,000 tested, 4.3% active; AID 1347417; P. falciparum Dd2 growth, SYBR Green, 72 h; active = well fitted inhibition curve with a large enough effect; also: nearly all actives have a fitted effect of over 65% in size
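Readout: SYBR Green fluorescence, 485 nm excitation, 535 nm emission, after ~16 h lysis at 37C. Before that, Dd2-infected red cells (2.5% hematocrit) grew 72 h with compound, 29 uM top final concentration.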
Numbers stand for hits; . = inactive; [ ] = another dose, or the depositor's remark.

SMILES | Pf Dd2 inh
COc1cncc([C@@H](NC(=O)c2scc3c2OCCO3)C2CC(O)C2)c1 (stereo not given in full) | .
COCC(=O)N1CC(C(=O)NCc2cccc(F)c2)CC(c2ccc(OC)c(OC)c2)C1 (stereo not given) | .
CN1CCN(c2ncnc3sc4c(c23)CCN(Cc2ccco2)C4)CC1 | 11µM
COc1ccccc1Nc1ncc2c(n1)CN(C(=O)c1ccc(Oc3ccccc3)cc1)CCN2 | 8.91µM
Cc1ccc(C)c(NS(=O)(=O)c2ccc3c4c(cccc24)C(=O)N3)c1 | .
COC1CCN(c2ccc(-c3nc(COc4ccccc4)no3)cn2)CC1 | .
COC(=O)c1ccc(NC(=O)CSc2nc3c(c(=O)n(C)c(=O)n3C)n2Cc2ccccc2)cc1 | .
CNC(=O)C1(C)CN(Cc2ccccc2)Cc2ccc(Nc3ccccc3)nc21 (stereo not given) | 10µM
O=C(c1ccc2c(c1)N(Cc1ccccc1F)C(=O)c1ccccc1S2=O)N1CCN(c2ccccc2)CC1 (stereo not given) | .
CCc1noc([C@@H]2CC(F)(F)CN2S(=O)(=O)c2cccnc2)n1 | .
Cc1cc(CNC(=O)[C@@H]2CCC[C@@H](NC(=O)c3ccccc3)CN(C)C(=O)C2)no1 | .
COc1ccc2c(CNCc3ccc(Cl)cc3)c(C(=O)O)n(Cc3ccccc3C)c2c1 | 11µM
COc1cccc(OCc2nc3c(n2Cc2ccccc2)C(=O)N(Cc2cccc(Cl)c2)CCN3)c1 | 12.6µM
COc1ccc(-c2ccc3nc(-c4cc(F)cc(F)c4)oc3c2)c(OC)c1OC | .
O=C(NC1CCCN(c2cc(-c3ccc(F)cc3)[nH]n2)C1)C1CCCCC1 (stereo not given) | .
FC(F)(F)c1cccc(-c2cc(-c3ccncc3)c3cncn3c2)c1 | .
COc1cccc(CC(=O)N2CCN(C(=O)c3nnn4c3COC(c3ccc(F)cc3)C4)CC2)c1 (stereo not given) | .
O=C1CC(c2ccccc2)N(C(=O)CNC(=O)c2cccnc2)CCCCCCN1 (stereo not given) | .
O=C1CCC2(CCN1Cc1ccccc1)CCN(S(=O)(=O)c1cccs1)CC2 | .
CC(=O)N1Cc2ccccc2CC2(CCN(Cc3cccnc3)C2)C1 (stereo not given) | .
CN(C)c1nc(-c2ccncc2)nc2c1CCN(C(=O)c1ccc(O)cc1)C2 | .
Cn1cc(CN2CCC(C(O)c3cccnc3)CC2)c(-c2ccc(C3CCCCC3)cc2)n1 (stereo not given) | .
COc1ccccc1-c1noc(CCC(=O)NCc2snnc2C)n1 | .
C[S+](=O)([O-])c1ccc(-c2nc(C(=O)NCc3cccnc3)n3ccccc23)cc1 | .
Cc1ccc(-n2c(C3CCN(C(=O)Cc4c(F)cccc4Cl)CC3)n[nH]c2=O)cc1 | .
SMILES | Pf Dd2 inh
CCc1cccc(C)c1NC(=O)Cn1c(=O)n(-c2ccccc2)c(=O)c2c1cc(C)n2C | .
Cc1ccc(C(=O)N2CCCC3(CC(Cc4ccccc4)=NO3)C2)cc1 (stereo not given) | .
O=C(NCc1ccccc1F)N1C[C@@H](CN2CCCCC2)[C@@H](CO)C1 | .
CC(=O)N1CC2(Cc3ccccc31)CN(C(=O)NC1CCCC1)C2 | .
COC(=O)C(=O)N[C@H]1C[C@@H](Cc2cc(-c3ccccc3)on2)C1(C)C | .
COc1ccc(-c2nc3scc(CCNS(=O)(=O)c4ccccc4F)n3n2)cc1 | .
Cc1nn2c(c1-c1ccccc1Oc1ccccc1)N(Cc1ccccc1O)CCC2 | 0.56µM
O=C(NCCOc1ccccc1)c1ccc2c(c1)OCCN(c1ccccc1)C2 | .
O=C1CC2(CCN(C(=O)c3cnc4ccccn4c3=O)C2)C(=O)N1 (stereo not given) | .
COc1ccc(CCNc2ncnc3c2c(-c2ccccc2)cn3-c2cccc(Cl)c2)cc1OC | 8.9µM
COc1cc(/C=C(\C#N)c2nc3ccc(C)cc3[nH]2)ccc1OCc1ccc(C)cc1 | 2.8µM
CC(=O)N1CCC(OCCOc2ccccc2)CC1 | .
Fc1ccccc1CCC1CCCN(c2nnnn2-c2ccccc2)C1 (stereo not given) | .
Cc1cnc(C2CCOCC2)n1CC1CCN(C(=O)CC2CCCC2)CC1 | .
Cc1ccc(NC(=O)c2oc3ccc(S(=O)(=O)N(C)C4CCCCC4)cc3c2C)c(C)c1 | .
Cn1cc(CN(Cc2c(C(=O)N3CCCC3)nc3sccn23)C2CC2)cn1 | .
COc1cccc([S+](=O)([O-])N2CCc3nc(C4CC4)nc(-c4ccc(Cl)cc4)c3CC2)c1 | 12.6µM
CN1c2cc(C(=O)Nc3ccc(Cl)c(C(F)(F)F)c3)ccc2C(=O)N2CCCC21 (stereo not given) | .
O=C(NCC(c1ccc(Cl)cc1)N1CCCCC1)c1ccc(F)cc1 (stereo not given) | .
CCN1c2cc(C(=O)NCc3cccc(OC)c3OC)ccc2C(=O)N2CCCCCC21 (stereo not given) | .
C#CCNC(=O)C1CCc2nnc(C3CCN([S+](=O)([O-])c4ccccc4)CC3)n21 (stereo not given) | .
Cc1ccc(NC(=O)Cn2c(=O)n(-c3ccccc3)c(=O)c3ccc(C(=O)NCc4ccc5c(c4)OCO5)cc32)cc1 | .
O=C(c1cc2ccc3cccnc3c2[nH]1)N1CCN(c2ccccc2)CC1 | .
CCOc1ccc(CC(=O)N2CCC[C@H]2c2nc(-c3ccccc3)no2)cc1OCC | .
O=C(Cc1c[nH]c2ncc(-c3ccccc3)cc12)NCCc1ccccc1 | .
SMILES | Pf Dd2 inh
O=C(CCCc1ccccc1)N1C[C@@H](CN2CCOCC2)[C@@H](CO)C1 | .
CC1CCN(c2ccc(CNC(=O)c3ccc4c(c3)C(O)CCCCCN4C)cc2)CC1 (stereo not given) | .
CC(C)C[C@@H]1N[C@H](C(=O)NCc2ccccc2Cl)Cc2c[nH]c3cccc1c23 | .
CCOC(=O)C1(Cc2ccc(OC)cc2)CCN(C(=O)C(C)Oc2ccccc2)CC1 (stereo not given) | .
O=C1[C@@H]2C[C@@H](O)CN2C2(CN(Cc3ccccc3)C2)C(=O)N1Cc1cccc(Cl)c1 | .
COc1ccc(C(=O)NC2CCN(c3cc(-c4cccs4)[nH]n3)C2)c(OC)c1 (stereo not given) | .
CCOc1ccccc1N1CCN(C(=O)[C@H]2CCC[C@H]2NC(=O)c2cnc(C)cn2)CC1 | .
Cc1cccc(NC(=O)CSc2nc3ccccc3c3nc(CCn4cncc4C)nn23)c1 | 10µM
CC(=O)Nc1ccc(CN2CCC3(Cc4ccccc4NC3=O)C2)cc1 (stereo not given) | .
O=C(Nc1ccc(Cl)c(-c2nc3ccccc3o2)c1)c1ccc(-c2cccc([N+](=O)[O-])c2)o1 | .
COc1ccccc1CN1CCCc2nc(C)nc(-c3ccc(O)cc3)c2C1 | .
O=C1Nc2ccccc2CC12CCN(Cc1cccnc1)C2 (stereo not given) | .
Cc1nnnn1CCCN1CCn2nc(CCC(=O)O)cc2C1 | .
COc1ccc(NC(=O)c2c(C)oc3ccc(O)c(CN4CCCC(C)C4)c23)cc1Cl (stereo not given) | 0.4µM
CCOCC(=O)N1CCC2(CC1)CC(Cc1nc(-c3ccncc3)no1)CCO2 (stereo not given) | .
CSCC(=O)N[C@H]1CN(CCCn2nc(C)cc2C)C[C@@H]1C1CC1 | .
Cc1ccc(NC(=O)CCn2ccn3nc4c(c3c2=O)CCCC4)cc1 | .
COc1ccccc1CC(=O)N1CCCc2ncc(C(=O)NCCOc3ccccc3)cc21 | .
CCOCCCNCc1ccc(-c2ccccc2)o1 | 11.2µM
O=C1N2CCCC2CN1C1CCN(Cc2cccnc2)CC1 (stereo not given) | .
Cc1nc2c(c(-c3ccc(O)cc3)n1)CN(Cc1cccc3ccccc13)CCC2 | 13µM
O=C1NC2(CCN(Cc3ccc(C(F)(F)F)cc3)C2)Oc2ccccc21 (stereo not given) | .
